Test systems include DU-145 prostate; K-562 leukemia; MALME-3M melanoma; MDA-MB-231 breast; SF-268 CNS; SF-295 CNS; SF-539 CNS; UACC-257 melanoma; M14 melanoma; HCT-15 colon; HT29 colon; SNB-75 CNS; SNB-19 CNS; U251 CNS; PC-3 prostate; SK-MEL-5 melanoma; UACC-62 melanoma; LOX IMVI melanoma; SK-MEL-28 melanoma; RXF 393 renal.
Holding throughout (assay): NCI-60 one-dose screen, 48 h (100 = growth as untreated, 0 = no growth, -100 = all killed)
Details in all cases: 10 µM

This is part of a sample that, as a whole, favours compounds with a hit. Of some 83,000 tested, about 20% had one in any assay.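 Cell lines were cultured in 96-well plates, exposed to a single compound concentration, and assessed for percent growth 48 hours later.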 Unmarked numbers belong to inactive results. Activity calls are given as the source filed them. The calls were made as follows: active = growth percent below 10; inactive = the rest.

Take `CC(C)(C)CC(C)(C)c1ccc(O)c(Cc2ccc(Cl)cc2Cl)c1`: the growth in the test on DU-145 prostate was -89.2% (active); with K-562 leukemia it was -59% (active); with MALME-3M melanoma, -89.4% (active); with MDA-MB-231 breast, -88.4% (active); with SF-268 CNS it was -83.6% (active); in the test on SF-295 CNS, -91.6% (active). In addition, the growth in the test on SF-539 CNS was -75.5% (active); in the test with UACC-257 melanoma, -66.1% (active); in the test on M14 melanoma, -87.9% (active); in the test with HCT-15 colon, -78.7% (active); in the test with HT29 colon, -92.4% (active); in the test with SNB-75 CNS, -77.7% (active). Moreover, the growth with SNB-19 CNS was -82.9% (active); in the test on U251 CNS it was -95.3% (active); with PC-3 prostate, -65.2% (active); with SK-MEL-5 melanoma it was -95.1% (active); in the test with UACC-62 melanoma, -87.9% (active); with LOX IMVI melanoma, -95.4% (active). Besides, in the test with SK-MEL-28 melanoma, the growth was -84.9% (active).
Consider `C[C@]12CC[C@H]3[C@@H](CC=C4C[C@@H](O)CC[C@@]43C)[C@@H]1CC[C@@H]2C(=O)C/C=N/O`, for which the growth in the test on DU-145 prostate was 99.5%; in the test with K-562 leukemia, 78.1%; in the test with MALME-3M melanoma, 84%; with MDA-MB-231 breast it was 103%; in the test on RXF 393 renal, 96.2%; with SF-268 CNS, 92.2%. In addition, the growth was 97.2% with SF-295 CNS; 91.6% in the test on SF-539 CNS; 99.5% with UACC-257 melanoma; 95.7% in the test with M14 melanoma; 81.1% with HT29 colon; 85.4% in the test on SNB-75 CNS. In addition, the growth is 95.1% in the test with SNB-19 CNS; 83.8% with U251 CNS; 71.9% in the test with PC-3 prostate; 92.8% with SK-MEL-5 melanoma; 88.6% in the test with UACC-62 melanoma; 82% with LOX IMVI melanoma. Also, in the test on SK-MEL-28 melanoma, the growth is 106%.
As to `Nc1c(CNCc2nnn(Cc3ccccc3)c2N)nnn1Cc1ccccc1`, the growth with DU-145 prostate was 107%; in the test on K-562 leukemia it was 93.6%; in the test with MALME-3M melanoma, 79.9%; in the test on MDA-MB-231 breast it was 108%; in the test with RXF 393 renal it was 99.7%; with SF-268 CNS it was 103%. Further, the growth with SF-295 CNS was 101%; in the test with SF-539 CNS, 95.6%; in the test on UACC-257 melanoma, 103%; in the test on M14 melanoma, 98.5%; in the test on HT29 colon, 105%; in the test on SNB-75 CNS, 99%. Besides, the growth with SNB-19 CNS was 103%; in the test with U251 CNS, 97.6%; with PC-3 prostate, 98.9%; in the test with SK-MEL-5 melanoma, 104%; in the test on UACC-62 melanoma it was 102%; in the test on LOX IMVI melanoma it was 95.3%. In addition, the growth in the test with SK-MEL-28 melanoma was 115%.
On to `CC(=O)OC1Oc2ccccc2-c2oc(=O)c(-c3ccc(F)cc3)cc21` (configuration not stated), for which the growth is 92.4% in the test on DU-145 prostate; 87.7% in the test with K-562 leukemia; 99.5% in the test with MALME-3M melanoma; 73.1% in the test with MDA-MB-231 breast; 81.4% in the test with SF-268 CNS; 89.1% in the test on SF-295 CNS. Besides, the growth in the test on SF-539 CNS was 86.4%; in the test with UACC-257 melanoma it was 58.6%; in the test with M14 melanoma, 100%; in the test with HCT-15 colon it was 95.8%; in the test with HT29 colon, 99%; in the test on SNB-75 CNS it was 71.8%. The growth in the test with SNB-19 CNS is 100%; with U251 CNS it was 76.2%; with PC-3 prostate, 110%; in the test with SK-MEL-5 melanoma, -35.4% (active); in the test on UACC-62 melanoma, 50%; in the test with LOX IMVI melanoma, 85.3%. Further, the growth in the test with SK-MEL-28 melanoma is 96.7%.
With `CCOCC[P+](c1ccccc1)(c1ccccc1)c1ccccc1`, the growth in the test with DU-145 prostate is 59.8%; in the test on K-562 leukemia it was 20%; in the test with MALME-3M melanoma, 61.1%; in the test on MDA-MB-231 breast, 63.5%; in the test with RXF 393 renal, 79.2%; with SF-268 CNS, 61.9%. The growth with SF-295 CNS is 39%; in the test with SF-539 CNS it was 56.2%; with UACC-257 melanoma, 14%; in the test with M14 melanoma it was 60.8%; in the test with HT29 colon, 34.2%; in the test with SNB-75 CNS, 46.7%. The growth with SNB-19 CNS was 48%; with U251 CNS, 38.3%; in the test on PC-3 prostate, 33.4%; with SK-MEL-5 melanoma, 21.6%; in the test with UACC-62 melanoma, 33%; in the test on LOX IMVI melanoma, 52.5%. Also, in the test with SK-MEL-28 melanoma, the growth was 67.9%.
Turning to `COc1ccc(C2C=C(c3ccc(Cl)cc3)N=C3SC=CN32)c(Br)c1` (configuration not stated), the growth with DU-145 prostate is 97%; in the test with K-562 leukemia it was 66.1%; with MALME-3M melanoma, 106%; in the test on MDA-MB-231 breast, 47.7%; with RXF 393 renal, 69.8%; in the test on SF-268 CNS, 71.2%. In addition, the growth was 55.6% in the test on SF-295 CNS; 91.1% in the test on SF-539 CNS; 83.2% in the test on UACC-257 melanoma; 78.6% in the test with M14 melanoma; 65.2% with HT29 colon; 63.6% with SNB-75 CNS. The growth with SNB-19 CNS is 66.9%; with U251 CNS, 70.2%; in the test with PC-3 prostate, 45.2%; with SK-MEL-5 melanoma, 88.6%; in the test with UACC-62 melanoma, 75.2%; in the test on LOX IMVI melanoma it was 71.2%. In the test on SK-MEL-28 melanoma, the growth is 63.5%.
`O=C(Nc1ccc(CN2CCOCC2)cc1)c1ccc(-c2cc(Cl)ccc2Cl)o1`: the growth in the test on DU-145 prostate was 75.4%; in the test with K-562 leukemia, -23.7% (active); in the test on MALME-3M melanoma, -53.4% (active); with MDA-MB-231 breast, 9.54% (active); in the test with RXF 393 renal, 38.4%; in the test with SF-268 CNS, 57.8%. Besides, the growth is 57.6% in the test on SF-295 CNS; 88.3% in the test with SF-539 CNS; 49.4% in the test with UACC-257 melanoma; -44.2% (active) in the test on M14 melanoma; 2.85% (active) in the test with HT29 colon; 48% in the test with SNB-75 CNS. Also, the growth with SNB-19 CNS is 54.7%; with U251 CNS, 32.4%; with PC-3 prostate, 41.4%; in the test on SK-MEL-5 melanoma, 37.1%; with UACC-62 melanoma it was -56.1% (active); in the test on LOX IMVI melanoma, 4.07% (active). The growth in the test with SK-MEL-28 melanoma is 41.4%.
Consider `COCCOC(=O)NC(=O)Nc1ccc(C(=O)c2ccc(Cl)cc2)cc1`, for which the growth was 38.2% in the test on DU-145 prostate; 11.7% with K-562 leukemia; 56.8% with MALME-3M melanoma; 49.8% in the test on MDA-MB-231 breast; 40% in the test with RXF 393 renal; 55.2% with SF-268 CNS. Also, the growth with SF-295 CNS is 21.9%; in the test with SF-539 CNS, 15.4%; in the test on UACC-257 melanoma it was 50.8%; in the test with M14 melanoma, 20.2%; with HT29 colon, 11.9%; with SNB-75 CNS, 6.4% (active). Further, the growth with SNB-19 CNS is 41.3%; with U251 CNS it was 37.8%; with PC-3 prostate, 32.1%; in the test with SK-MEL-5 melanoma, 5.54% (active); with UACC-62 melanoma, 25.8%; in the test with LOX IMVI melanoma, 37.2%. Also, the growth with SK-MEL-28 melanoma is 62.6%.

The values are drawn from PubChem BioAssay (NCI).
